High-throughput results (PubChem BioAssay)
AGP1-GFP MLPCN = modulators of AGP1-GFP expression in yeast TOR pathway, primary screen, cell-based, multiplex flow cytometry, S. cerevisiae, MLPCN library; 0.02% of 320,000 active; GFP response vs DMSO, % at 10 µM; 3 h; GFP as percent of DMSO wells;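 active = GFP response relative to DMSO above a set limit, near screen average plus 3 SD, cut at about 150% in these data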;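 also: median GFP channel fluorescence of the gated AGP1 strain per well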
CIT2 TOR yeast = modulators of CIT2-GFP expression in yeast, primary screen, S. cerevisiae, GFP fusion, multiplex flow cytometry, MLPCN library; S. cerevisiae CIT2-GFP strain, 3 h; 100 means same as DMSO wells; GFP response vs DMSO, % at 10 µM; 0.065% of 320,000 active; AID 2029, 2009;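 active = GFP response relative to DMSO above a set limit, near the screen mean plus 3 SD, cut at about 150% in these data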;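 also: ratio of well median GFP fluorescence to mean of DMSO wells on the plate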
VLA-4 inh = inhibition in human VLA-4 binding assay, primary screen, VLA-4 allosteric modulator project, MLPCN library, flow cytometry, VLA-4 expressing cells. Integrin alpha-4 (Homo sapiens), P13612. ligand binding flow cytometry. inhibition, % (about 7 µM as worked out from the volumes in the protocol). 0.2% of 330,000 active; in the data active = inhibition above about 50%
Target sequence (P13612 whole entry, looked up): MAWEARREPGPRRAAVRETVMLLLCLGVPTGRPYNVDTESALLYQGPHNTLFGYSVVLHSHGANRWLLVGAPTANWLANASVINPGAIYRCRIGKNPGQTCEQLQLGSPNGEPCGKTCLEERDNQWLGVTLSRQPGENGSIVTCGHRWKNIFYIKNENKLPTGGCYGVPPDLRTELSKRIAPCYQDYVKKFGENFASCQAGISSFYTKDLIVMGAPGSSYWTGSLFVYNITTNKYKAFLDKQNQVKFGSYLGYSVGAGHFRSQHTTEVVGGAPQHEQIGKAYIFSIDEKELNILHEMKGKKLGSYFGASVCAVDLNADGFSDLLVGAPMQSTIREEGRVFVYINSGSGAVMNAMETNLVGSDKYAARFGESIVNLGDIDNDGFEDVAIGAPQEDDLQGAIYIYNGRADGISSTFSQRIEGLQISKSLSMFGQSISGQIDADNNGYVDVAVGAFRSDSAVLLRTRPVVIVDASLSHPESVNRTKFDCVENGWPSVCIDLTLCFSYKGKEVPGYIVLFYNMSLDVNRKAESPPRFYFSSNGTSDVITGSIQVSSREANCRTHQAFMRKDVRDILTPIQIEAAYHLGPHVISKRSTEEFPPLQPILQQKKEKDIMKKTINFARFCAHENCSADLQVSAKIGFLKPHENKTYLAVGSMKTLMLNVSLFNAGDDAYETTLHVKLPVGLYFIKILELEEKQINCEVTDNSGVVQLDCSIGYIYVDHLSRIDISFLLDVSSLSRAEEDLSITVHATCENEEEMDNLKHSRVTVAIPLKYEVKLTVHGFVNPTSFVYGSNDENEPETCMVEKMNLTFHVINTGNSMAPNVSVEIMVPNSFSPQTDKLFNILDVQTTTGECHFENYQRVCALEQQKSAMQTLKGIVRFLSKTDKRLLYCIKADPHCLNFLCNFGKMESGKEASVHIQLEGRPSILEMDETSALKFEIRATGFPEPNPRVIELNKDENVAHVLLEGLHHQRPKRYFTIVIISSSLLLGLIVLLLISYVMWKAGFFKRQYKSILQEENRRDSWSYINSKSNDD
LAP4 TOR yeast = modulators of LAP4-GFP expression in yeast, primary screen, S. cerevisiae, multiplex flow cytometry, MLPCN library | 0.34% of 320,000 active | AID 2023, 2009 | 3 h; median GFP as percent of DMSO wells | GFP response vs DMSO, % at 10 µM;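 active = GFP response vs DMSO above a set limit, about the screen mean plus 3 SD, cut at about 150% in these data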
RPL19A-GFP yeast = RPL19A-GFP expression modulators in yeast, primary screen, cell-based, S. cerevisiae, multiplex flow cytometry, MLPCN. S. cerevisiae RPL19A-GFP strain, 3 h; hits give low values. AID 2025, 2009. percent response vs DMSO, % at 10 µM. 0.3% of 330,000 active;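 active = percent response vs DMSO below 50%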;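 also: median channel GFP fluorescence of the barcoded RPL19A-GFP strain; ratio of sample median GFP to plate DMSO average so 100% = DMSO; lower means less RPL19A-GFP as with rapamycin TOR inhibition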
MEP2-GFP yeast = modulators of MEP2-GFP levels in yeast, primary screen, S. cerevisiae, multiplex flow cytometry, MLPCN library; S. cerevisiae MEP2-GFP strain, 3 h; 100% = DMSO control level; GFP response vs DMSO, % at 10 µM; 0.51% of 330,000 active; AID 2016, 2009;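 active = GFP response versus DMSO above a set limit, roughly screen mean plus 3 SD, cut at about 180% in these data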;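 also: median GFP fluorescence of the barcode-gated MEP2-GFP cells per well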
VLA-4 allo CP = retest of VLA-4 allosteric modulators, confirmation, cell-based, cherry-picked plates, U937, HUTS-21 LIBS antibody. shares compounds with VLA-4 inh. U937 cells, HUTS-21 LIBS mAb binding, flow cytometry; LDV ligand present at threefold Kd. inhibition, % at 6.7 µM. 2% of 1,300 active. AID 2813, 2010; in the data active = inhibition above about 40%;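 also: 0% = ligand without compound and 100% = no ligand background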
Starred values were filed as active, the others as inactive; . = no result given; ! = repeats disagree. In the library only some 1.1% were active in any assay of this set; here they are far more common.

SMILES	AGP1-GFP MLPCN	CIT2 TOR yeast	VLA-4 inh	LAP4 TOR yeast	RPL19A-GFP yeast	MEP2-GFP yeast	VLA-4 allo CP
Cc1cccc(N(C)S(=O)(=O)c2ccc3c(c2)C(C)(C)C(=O)N3C)c1	98.2	116.8	-16.4	98.8	95.9	90.0	-2.1
O=C(Cc1cccc2ccccc12)NCCc1ccccc1	97.6	103.0	3.2	90.7	92.6	94.8	.
Cc1oc2c(C)c3oc(=O)c(CCC(=O)NCCN4CCOCC4)c(C)c3cc2c1C	98.1	94.0	31.6	97.5	93.5	102.4	.
COc1ccc(CCNC(=O)c2ccc3nc(N4CCCCC4)sc3c2)cc1OC	98.2	101.4	-3.9	103.3	98.2	96.6	2.0
CCCn1c(SCC(=O)N2CCc3ccccc3C2)nc(O)cc1=O	102.0	98.9	-5.3	100.4	99.5	103.8	.
Cc1ccc(-c2nnc(N)s2)cc1	93.2	97.4	45.6	87.2	101.9	105.7	-4.5
CN1CCN(c2nc(-c3ccccc3O)nc3ccccc23)CC1	107.1	101.3	46.6	108.8	105.0	110.1	7.0
O=C1C2CCCCN2C(=O)N1CCN1CCN(c2ccc([N+](=O)[O-])cc2)CC1 (configuration not stated)	110.6	109.8	93.2*	101.3	98.0	101.3	2.7
COc1ccc(CCN2CC(C(=O)N3CCN(C(C)=O)CC3)CCC2=O)cc1 (configuration not stated)	93.7	90.7	21.3	106.8	99.6	107.1	.
COC(=O)c1c(NC(=O)CN2C(=O)C(=O)N(C(C)C)C2=O)sc(C)c1C	97.8	98.4	11.4	99.8	97.0	100.6	.
CC(C)(C)N(NC(=O)Nc1ccccc1)C(=O)c1ccccc1Cl	101.6	100.2	93.7*	99.3	105.8	108.2	-15.5
COC(=O)c1c(NC(=O)C2c3ccccc3Oc3ccccc32)sc(C)c1C	98.5	99.3	10.0	98.3	98.7	100.9	7.7
CCOC(=O)c1ccc(NC(=O)CN(c2ccc(C)cc2)S(=O)(=O)c2c(C)nn(C)c2C)cc1	97.2	95.4	14.9	98.2	92.6	101.4	8.1
O=C(Nc1ccc(F)cc1)NC1(C(=O)NCc2ccco2)CCCCC1	101.1	98.8	51.9*	101.8	98.6	100.3	4.4
O=C1COc2ccc(C(=O)COC(=O)c3ccccn3)cc2N1	96.0	87.8	-1.9	100.5	92.0	90.5	.
CC(=O)Nc1ccc(S(=O)(=O)NCC(=O)NC(C)c2ccc(S(N)(=O)=O)cc2)cc1 (configuration not stated)	108.7	107.1	-2.7	106.7	102.8	104.2	1.3
COc1ccccc1N1CCN(C2CCCN(C(=O)Cn3cccn3)C2)CC1 (configuration not stated)	98.0	101.4	5.9	89.0	97.3	90.3	.
COc1ccccc1CNC(=O)COC(=O)c1cnccn1	100.3	99.5	6.6	99.1	100.2	98.1	.
O=C(C1CC(=O)N(c2ccc(Cl)cc2)C1)N1CCOCC1 (configuration not stated)	102.3	103.3	-1.5	92.1	101.0	102.8	.
Cc1nn(CC(=O)N2CCN(C)CC2)c(=O)c2c1sc1ccccc12	97.6	104.4	18.7	98.5	99.9	101.3	.
COC(=O)COc1ccc(NC(=O)C(c2ccccc2)c2ccccc2)cc1	99.5	106.7	49.9*	88.2	103.4	107.9	13.6
C=CCNC(=O)Cn1c(=O)c2c(ncn2CCC(C)C)n(Cc2ccccc2)c1=O	100.3	101.0	49.8*	100.3	105.7	115.2	-1.1
Cc1ccccc1OCC(=O)N1CCCc2ccccc21	105.5	102.0	4.7	103.0	103.7	105.4	.
COc1cccc(CN2CC(C(=O)N(C)CCCC3CCCC3)CCC2=O)c1 (configuration not stated)	104.5	107.8	4.0	93.3	103.9	104.1	.
COC(=O)c1c(NC(=O)c2ccco2)sc2c1CCC2	108.3	107.9	92.3*	111.6	108.0	112.9	-4.9
SMILES	AGP1-GFP MLPCN	CIT2 TOR yeast	VLA-4 inh	LAP4 TOR yeast	RPL19A-GFP yeast	MEP2-GFP yeast	VLA-4 allo CP
Cc1ccc(NC(=O)CN2CCc3cc4c(cc3C2)OCCCO4)cc1	102.7	100.4	54.6*	100.5	98.2	108.2	2.7
CCC(C)NC(=O)[C@@H]1CCCN1C(=O)C1CCN(S(=O)(=O)c2ccc(C)cc2)CC1 (some centres not stated)	100.7	95.8	53.0*	102.7	99.4	104.8	-2.1
Cc1ccc(S(=O)(=O)N2[C@@H](c3cccc(C)c3)C(C(=O)O)=C[C@H]2C(C)(C)C)cc1	86.3	88.3	-13.3	94.7	91.0	81.0	3.3
O=C(/C=C/c1ccccc1)C1=C(O)C(=O)N(CCO)C1c1ccccc1[N+](=O)[O-] (configuration not stated)	100.8	98.6	51.3*	115.2	108.5	104.8	6.5
Cc1ccc2c(c1)c1c(n2CC(O)CNC2CCCCC2)CCCC1 (configuration not stated)	103.9	96.7	51.8*	102.7	98.2	99.0	17.9
Cc1ccc(NC(=O)CN2CCc3cc4c(cc3C2)OCCCO4)cc1C	100.0	102.7	1.2	95.6	98.2	104.8	.
CCN(CC)CCCN(C(=O)c1cccc(C)c1)c1nc(-c2ccc(OC)cc2)cs1	72.0	98.8	-13.3	79.2	105.2	111.3	.
Cc1cccc(C)c1OCC(=O)Nc1ncn[nH]1	101.9	104.0	52.3*	101.8	98.6	106.6	-7.7
Cc1cc(=O)oc2c3c(cc(OCC(=O)N[C@@H](Cc4ccccc4)C(=O)O)c12)OC(C)(C)CC3	98.2	99.5	50.2*	108.2	100.7	105.7	6.1
COc1ccc(NC(=S)N2CCCC(c3nc4ccc(C)cc4[nH]3)C2)c(OC)c1 (configuration not stated)	98.6	95.9	54.3*	95.1	99.6	100.1	15.0
Cc1ccc(S(=O)(=O)ON2C(=O)c3cccc4cccc(c34)C2=O)cc1	110.8	109.1	-0.9	96.3	108.8	107.4	.
